Bioassay records as filed in PubChem BioAssay.
DAX1 inh-1 = inhibitors of human orphan nuclear receptor DAX1 (NR0B1); P51843; HEK293 Gal4-DAX1 luciferase reporter, luminescence; inhibition, % at 6.75 µM; 340,000 compounds, 0.99% hits; AID 504766;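 active = inhibition above the mean over all tested compounds plus 3 SD, cut at about 4.2% in these data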;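 also: inhibition shows as a rise in luminescence from relieved DAX1 repression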
Target sequence (P51843 207-470 limits assumed): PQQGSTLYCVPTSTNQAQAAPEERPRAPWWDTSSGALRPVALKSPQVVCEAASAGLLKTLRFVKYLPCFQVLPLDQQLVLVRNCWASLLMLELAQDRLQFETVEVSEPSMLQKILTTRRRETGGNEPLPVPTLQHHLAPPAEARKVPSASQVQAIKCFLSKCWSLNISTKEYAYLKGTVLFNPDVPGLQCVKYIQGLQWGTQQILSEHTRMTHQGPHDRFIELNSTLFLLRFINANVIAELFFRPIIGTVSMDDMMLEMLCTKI
hcDAF12 agonist = activates DAF-12 receptor from parasite H. contortus. HEK293 hcDAF-12 lit1-tk-luc reporter, luminescence; 0% DMSO, 100% Δ7-dafachronic acid. activation, % at 6.8 µM. 370,000 compounds, 1.4% hits. AID 652067;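 active = activation above the mean of all tested compounds plus 3 SD, cut at about 5.5% in these data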
ssDAF12 agonist = activators of S. stercoralis DAF-12 nuclear receptor. 370,000 compounds, 1% hits. activation, % at 6.8 µM. HEK293 ssDAF-12/GRIP1 lit1-tk-luc reporter, luminescence; % of 3 µM dafachronic acid response. AID 652126;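 active = activation above the mean over all tested compounds plus 3 SD, cut at about 0.9% in these data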
hgDAF12 agonist = hgDAF-12 agonism, primary luciferase screen | HEK293 GAL4-hgDAF12 UAS-luciferase reporter, agonist luminescence; normalized to butyrate control | activation, % at 6.8 µM | 370,000 compounds, 1.8% hits | AID 687014;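 active = activation above a cutoff set at the mean of all screened compounds plus 3 SD, cut at about 10% in these data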
DAX1 inh-2 = blocks DAX1 repression of SF-1 activated StAR promoter; HEK293T StAR-luciferase reporter, SF-1/DAX-1 repression relief; inhibition, % at 6.8 µM; 370,000 compounds, 1.1% hits; AID 652010;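 active = inhibition above the mean over all tested compounds plus 3 SD, cut at about 3.6% in these data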;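 also: higher inhibition means more luminescence from relief of DAX-1 repression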
Numbers stand for hits; – = inactive; · = no result shown; ! = not active in a repeat. Most compounds without a hit are left out; they make up all but 4.1% or so of the library.

SMILES	DAX1 inh-1	hcDAF12 agonist	ssDAF12 agonist	hgDAF12 agonist	DAX1 inh-2
Cc1csc(Nc2ccccc2)n1	–	–	–	–	–
C[C@@H]1CCCN1c1cccc2c1S(=O)(=O)N(C1CC1)CCCO2	·	–	–	–	–
CCCC(=O)N(CCN1CCOCC1)c1nc2c(F)cc(F)cc2s1	–	–	–	–	4.0
O=C(c1cccc(Cl)c1)N1CCN(c2ccnc3cc(Cl)ccc23)CC1	·	–	–	–	·
O=C(Nc1ncc(Cc2ccccc2)s1)C1COc2ccccc2O1 (configuration not stated)	–	–	–	11	4.2
COC(=O)[C@]12C[C@H](CC(=O)NCc3cccc(C(F)(F)F)c3)C(=O)N(Cc3ccc(Cl)cc3Cl)C1=C[C@H](COCc1ccccc1)O[C@@H]2C	·	–	–	–	–
C=CCN1[C@@H](C)[C@H](c2ccccc2)Oc2cccc(N3CCCC3)c2S1(=O)=O	·	–	–	–	–
CC(C)c1ccc(NC(=O)Nc2cc3sccc3n2C)cc1	–	6.0	–	–	–
C=CCN1[C@@H](CC(C)C)COc2cccc(N3CCSCC3)c2S1(=O)=O	·	–	–	–	–
O=C(C(=O)N1CCN(S(=O)(=O)c2cccc(C(F)(F)F)c2)CC1)c1cccc(C(F)(F)F)c1	·	–	–	–	–
COC(=O)C1=C(C)N(Cc2ccccc2C(F)(F)F)C(=NCc2ccc(C(F)(F)F)cc2)NC1c1ccccc1 (configuration not stated)	·	–	–	–	–
COC(=O)[C@]12C[C@H](CC(=O)N3CCN(C(=O)c4ccco4)CC3)C(=O)N(CCC3=CCCCC3)C1=C[C@H](COCc1ccccc1)O[C@@H]2C	·	–	–	–	–
CSCc1ccc(C(=O)NCc2ccc(C)cc2)cc1	–	–	–	–	–
CC(NC(=O)Cn1cc(Br)c([N+](=O)[O-])n1)c1ccccc1 (configuration not stated)	4.3	–	–	–	–
COc1ccc(C(=O)NNC(=O)CSc2ccccc2)cc1	4.5	–	–	–	–
Cc1cc(Oc2cccnc2)ccc1NC(=O)Cc1c(C)[nH]c2ccccc12	·	–	–	–	–
Fc1ccc(-n2nnc(-c3cccnc3)n2)cc1	–	–	–	11	–
COc1ccc(S(=O)(=O)NC(C)C(=O)NCc2ccncc2)cc1OC (configuration not stated)	5.8	–	–	–	–
Cc1ccc2nc(-c3ccccc3)c(CN3CCOCC3)n2c1	–	–	–	11	–
CCOC(=O)N/N=C\C=C\c1ccc2c(c1)OCO2	5.2	–	–	–	–
COc1ccc(C(=O)N(C)[C@H]2C[C@H]3c4[nH]c5c(-c6ccccc6)cccc5c4CCN3C(=O)[C@H]2[C@H](C)O)cc1	·	–	–	–	–
CN(Cc1ccccc1)C(=O)CN1C(=O)NC2(CCCC2)C1=O	–	–	–	–	–
[O-][N+](=C(c1ccccc1)c1ccccc1)c1ccccc1	–	–	0.9	–	–
NS(=O)(=O)c1ccc(NC(=O)CCCCC(=O)Nc2ccc(S(N)(=O)=O)cc2)cc1	4.4	–	–	–	–
COc1ccc(-c2cscc2N)cc1	·	–	–	–	–
SMILES	DAX1 inh-1	hcDAF12 agonist	ssDAF12 agonist	hgDAF12 agonist	DAX1 inh-2
N/C(=N\OC(=O)C1CCCCC1)c1ccncc1	–	–	–	–	–
CCc1ccc(-c2ccc(C(=O)C(F)(F)F)[nH]2)cc1	–	–	–	13	–
O=C1CCC[C@@H]2Cc3nc4ccc(O)cc4cc3[C@@H]3CCN1[C@H]23	–	–	–	–	–
O=C(Nc1cccc(F)c1)c1ccc2ncsc2c1	–	·	·	·	·
C[C@H]1C2CC(OC(=O)Nc3ccc(C#N)cc3)C(C2)[C@H]2CCCCN21 (some centres not stated)	·	–	–	–	–
COc1ccccc1OCC(=O)Nc1ccc(S(=O)(=O)Nc2nccs2)cc1	–	–	–	–	–
COc1ccccc1NC(=O)COc1ccccc1	–	–	–	–	–
CCOC(=O)[C@@]12CCCC3=C1N(CCC3)C(=O)[C@H]2CC(=O)NCc1cccc(C(F)(F)F)c1	·	–	–	–	–
O=C(CSC(=S)N1CCOCC1)Nc1nc(-c2ccccc2)c(-c2ccccc2)o1	5.6	–	–	–	–
Cc1ccc(-c2csc(-c3c[nH]c4ccccc34)n2)c(C)c1	–	–	–	–	–
CCOC(=O)N1CCC(N2CC34C=CC(O3)C(C(=O)Nc3ccc(C)cc3)C4C2=O)CC1 (configuration not stated)	4.5	–	–	–	–
CC(=O)C(Sc1nn(C)c(=S)s1)C(=O)Nc1ccccc1 (configuration not stated)	–	–	1.0	–	–
O=C(CN(CC(=O)N1CCOCC1)S(=O)(=O)c1ccc(Br)s1)N1CCOCC1	6.8	–	–	–	–
c1ccc(-n2cnc3ccccc32)cc1	–	–	–	11	–
CCCC(=O)Nc1nnc(SCC(=O)Nc2ccc3c(c2)OCCO3)s1	–	–	1.5	–	–
COC(=O)c1cn(NC(=O)Cc2cccc(OC)c2)c(=O)c2ccccc12	4.2	–	–	–	–
CC(=O)N/C(=C\c1ccccc1)C(=O)OCC(=O)NC1CCCC1	–	6.4	–	–	–
CCOc1ccc(/C=N/Nc2nc(C)cs2)c(O)c1	4.5	–	–	–	–
C=C(c1ccc(OC)cc1)c1ccc(OC)cc1	–	–	–	–	–
Cc1ccc(C2=NN=C(NC(=O)C(F)(F)F)SC2)cc1	–	–	2.3	12	–
CC(=O)NC(Cc1ccc2c(c1)OCO2)C(=O)N1CCCN(C(C)=O)CC1 (configuration not stated)	·	–	–	–	–
O=C(CSc1nc2cc(Cl)ccc2s1)c1cc2ccccc2o1	–	–	3.4	–	–
O=C(NC1CCC1)O[C@H]1CC[C@@]23CCCN2C(=O)CCC[C@H]3C1	·	–	–	–	·
COc1ccccc1N(C)S(=O)(=O)c1ccc(C(=O)NCc2ccccc2CN2CCCC2)cc1	–	–	–	–	4.2
C[C@@H](c1ccccc1)N1C[C@@H](COCc2ccccc2)Oc2cc(N3CCC[C@H]3C(N)=O)ccc2S1(=O)=O	·	–	4.2	–	–
SMILES	DAX1 inh-1	hcDAF12 agonist	ssDAF12 agonist	hgDAF12 agonist	DAX1 inh-2
CC1CCC(=O)N(CCSc2ccccc2)CC1 (configuration not stated)	–	6.2	–	–	–
Cc1cc2nc(-c3cccc(Br)c3)c(Cc3cccc(Cl)c3)n2c(C)c1Br	·	–	–	–	–
C/C(=N\OCC(=O)OCC(=O)NCc1ccccc1)c1ccc2c(c1)OCO2	–	–	–	–	3.9
CC(C)C[C@H]1COc2cccc(F)c2S(=O)(=O)N1C	·	–	–	–	–
O=C(CCSc1ccccc1Cl)Nc1cccc([N+](=O)[O-])c1	–	–	–	11	–
Nc1c2c(nc3ccccc13)CCCC2=O	–	6.5	–	–	–
OC1=C(O)c2nc3cc(F)ccc3nc21	·	–	–	–	–
Cc1cccc(-c2cccc3c4c([nH]c23)[C@@H]2C[C@H](N(C)C(=O)c3cccc(Cl)c3)[C@H]([C@H](C)O)CN2CC4)c1	·	–	–	–	–
CCOC(=O)CNC(=O)/C=C/c1ccc2c(c1)OCO2	–	–	0.9	–	–
